Experiment [1] has as its system Brachyury (BRA) Protein Expression, Deisenroth Lab, TBXT (gene 6862). In words: CCTE_Deisenroth_DEVTOX-GLR_legacy_Bra: (Legacy) CCTE's DevTox GLR-Endo Assay Evaluation of Brachyury (BRA) Protein Expression, Deisenroth Lab (AID 2284329; active means hit-call score of the fitted dose curve at least 0.9, where 1 is the maximum; inactive means score below 0.9). The procedure, abridged: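 High-content imaging of fixed RUES2-GLR cells after a 48-hour differentiation with two compound exposures yields percent cells whose Bra signal exceeds pluripotent control median by 5x BMAD; values are baseline-corrected to DMSO.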

A short description of experiment [2]: CCTE_Deisenroth_DEVTOX-GLR_legacy_CellCount: (Legacy) Viability Assessment in CCTE's DevTox GLR-Endo Assay, Deisenroth Lab (AID 2284331; active means hit-call score of the fitted dose curve at least 0.9, where 1 is the maximum; inactive means score below 0.9). The following applies: actives raise or lower the signal. The procedure, abridged: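 Seed RUES2-GLR 24 h; differentiate 48 h, dosing at 0 and 24 h; fix, stain nuclei; image 5 fields/well; count nuclei. Conc. 1 nM - 200 uM, single technical replicate, n=4 experiments; bidirectional fit vs 0.2% DMSO.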

The test system of experiment [3] is SRY-box transcription factor 2 (SOX2) Protein Expression, Deisenroth Lab, SOX2 (gene 6657). In words: CCTE_Deisenroth_DEVTOX-GLR_legacy_Sox2: (Legacy) CCTE's DevTox GLR-Endo Assay Evaluation of SRY-box transcription factor 2 (SOX2) Protein Expression, Deisenroth Lab (AID 2284346; active means hit-call score of the fitted dose curve at least 0.9, where 1 is the maximum; inactive means score below 0.9). A digest of the protocol:
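Two exposures, 24 h apart, during 48 h defined-media differentiation of seeded RUES2-GLR cells; nuclei-stained cells imaged. Sox2 positivity called at 5x BMAD above endoderm control median, DMSO median subtracted.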

Experiment [4] has the same test system. In words: CCTE_Deisenroth_DEVTOX-GLR_Endo_SOX2: CCTE's DevTox GLR-Endo Assay Evaluation of SRY-box transcription factor 2 (SOX2) Protein Expression, Deisenroth Lab (AID 2284412). A digest of the protocol:
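Endpoint is percent SOX2-positive cells (SOX2+ count/total cells) minus 0.2% DMSO control, from high-content imaging of fixed, nuclear-stained RUES2-GLR cells. Dosing twice at 24 h intervals over 48 h differentiation, 1 nM–200 uM in 10 points.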

The test system of experiment [5] is SRY-box transcription factor 17 (SOX17) Protein Expression, Deisenroth Lab, SOX17 (gene 64321). As to the kind of experiment: CCTE_Deisenroth_DEVTOX-GLR_Endo_SOX17: CCTE's DevTox GLR-Endo Assay Evaluation of SRY-box transcription factor 17 (SOX17) Protein Expression, Deisenroth Lab (AID 2284413; active means hit-call score of the fitted dose curve at least 0.9, where 1 is the maximum; inactive means score below 0.9). A digest of the protocol:
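Fluorescent microscopy of a SOX17 reporter in RUES2-GLR pluripotent cells scored endoderm differentiation after 48 h and two 24-h-spaced exposures. Values are percent change in SOX17+ population against 0.2% DMSO, n=4 experimental replicates.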

Experiment [6] has as its system Brachyury (BRA) Protein Expression, TBXT (gene 6862). As to the kind of experiment: CCTE_Deisenroth_DEVTOX-GLR_Endo_BRA: CCTE's DevTox GLR-Endo Assay Evaluation of Brachyury (BRA) Protein Expression, Deisenroth Lab (AID 2284417; active means hit-call score of the fitted dose curve at least 0.9, where 1 is the maximum; inactive means score below 0.9). The procedure, abridged: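 Percent BRA+ (mesoderm) RUES2-GLR cells after 48 h differentiation with two exposures, 1 nM - 200 uM; 0.2% DMSO control subtracted.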

Experiment [7] is described as follows: CCTE_Deisenroth_DEVTOX-GLR_Endo_CellCount: Viability Assessment in CCTE's DevTox GLR-Endo Assay, Deisenroth Lab (AID 2284420; active means hit-call score of the fitted dose curve at least 0.9, where 1 is the maximum; inactive means score below 0.9). The procedure, abridged:
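RUES2-GLR pluripotent cells seeded 24 h, then differentiated 48 h in defined media with two chemical exposures 24 h apart. Nuclei counted by high-content imaging; 10-point 1 nM–200 uM series; percent change versus 0.2% DMSO.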

Experiment [8] has as its system SRY-box transcription factor 17 (SOX17) Protein Expression, Deisenroth Lab, SOX17 (gene 64321). As to the kind of experiment: CCTE_Deisenroth_DEVTOX-GLR_Pluri_SOX17: CCTE's DevTox GLR-Pluri Assay Evaluation of SRY-box transcription factor 17 (SOX17) Protein Expression, Deisenroth Lab (AID 2284427). The procedure, abridged:
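RUES2-GLR pluripotent cells were induced toward endoderm over 48 h and received two compound doses 24 h apart, in a 10-point series from 1 nM to 200 uM. The percentage of SOX17+ cells among total cells was measured by high-content imaging and reported minus the 0.2% DMSO control.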

The test system of experiment [9] is SRY-box transcription factor 2 (SOX2) Protein Expression, Deisenroth Lab, SOX2 (gene 6657). As to the kind of experiment: CCTE_Deisenroth_DEVTOX-GLR_Pluri_SOX2: CCTE's DevTox GLR-Pluri Assay Evaluation of SRY-box transcription factor 2 (SOX2) Protein Expression, Deisenroth Lab (AID 2284428; active means hit-call score of the fitted dose curve at least 0.9, where 1 is the maximum; inactive means score below 0.9). The procedure, abridged: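 RUES2-GLR human pluripotent cells, two exposures 24 h apart over 48 h differentiation; 10-point series 1 nM - 200 uM. High-content imaging gives SOX2+ cells divided by cell count, reported as percent change versus 0.2% DMSO.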

For experiment [10], the system named is Brachyury (BRA) Protein Expression, Deisenroth Lab, TBXT (gene 6862). As to the kind of experiment: CCTE_Deisenroth_DEVTOX-GLR_Pluri_BRA: CCTE's DevTox GLR-Pluri Assay Evaluation of Brachyury (BRA) Protein Expression, Deisenroth Lab (AID 2284429). A digest of the protocol:
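Mesoderm readout after 48 h differentiation of human RUES2-GLR cells, dosed twice (24-h intervals) at 1 nM - 200 uM. BRA+ frequency from fluorescence imaging of fixed, nuclear-stained cells, DMSO-corrected.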

The nature of experiment [11]: CCTE_Deisenroth_DEVTOX-GLR_Pluri_CellCount: Viability Assessment in CCTE's DevTox GLR-Pluri Assay Evaluation of Total Cell Counts, Deisenroth Lab (AID 2284430; active means hit-call score of the fitted dose curve at least 0.9, where 1 is the maximum; inactive means score below 0.9). A digest of the protocol: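 Cytotoxicity readout: fluorescent nuclei counts by high-content imaging, expressed as percent change relative to 0.2% DMSO. Human RUES2-GLR pluripotent line differentiated 48 h, dosed twice at 24-h intervals across 1 nM - 200 uM (10 points).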

Experiment [12] can be described thus: CCTE_Deisenroth_AIME_96WELL_CTox_Active: Cytotoxicity Assessment (CTOX) in CCTE's 96-well Estrogen Receptor Transactivation Assay with AIME metabolic competence (metabolism positive), Deisenroth Lab (AID 2284028). A digest of the protocol:
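Cytotoxicity in VM7Luc4E2 breast cells after 24 h exposure to medium from a 2 h metabolic pre-incubation with induced rat hepatic S9 in alginate microspheres; fluorescent live-cell protease readout, 10-point series 0.002–200 uM, n=4.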

Experiment [13] can be described thus: CCTE_Deisenroth_AIME_96WELL_CTox_Inactive: Cytotoxicity Assessment (CTOX) in CCTE's 96-well Estrogen Receptor Transactivation Assay without AIME metabolic competence (metabolism negative), Deisenroth Lab (AID 2284029). The procedure, abridged:
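Metabolism-negative mode: alginate-water lids without rat S9, 2 h pre-incubation of 10-point series (0.002 - 200 uM). Conditioned medium on VM7Luc4E2 cells 24 h; loss of fluorescent live-cell protease signal marks cytotoxicity.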

The target in experiment [14] is Estrogen receptor (Homo sapiens) (UniProt P03372). In words: CCTE_Deisenroth_AIME_96WELL_LUC_Active: CCTE's 96-well Estrogen Receptor Transactivation Assay with AIME metabolic competence (ERTA luciferase; metabolism positive), Deisenroth Lab (AID 2284023). The procedure, abridged: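 Metabolism-positive mode: induced rat hepatic S9 in alginate microspheres conditions test solutions (0.002 - 200 uM, 10 points) for 2 hours. VM7Luc4E2 ER luciferase reporter cells then exposed 24 h; positive-direction fit against 17beta-estradiol, n=4 typical.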

Experiment [15] has the same target. In words: CCTE_Deisenroth_AIME_96WELL_LUC_Inactive: CCTE's 96-well Estrogen Receptor Transactivation Assay without AIME metabolic competence (ERTA luciferase; metabolism negative), Deisenroth Lab (AID 2284025). The procedure, abridged:
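Metabolism-negative arm: chemicals (0.002–200 uM, 10 points) incubated 2 h with alginate-water microspheres, then medium moved onto VM7Luc4E2 cells for 24 h luciferase read-out. Positive direction vs 17beta-estradiol; n≥4 experiments.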

Records with an inconclusive call do not appear. The source made the active and inactive calls. How the source made its calls, unless noted: active means hit-call score of the fitted dose curve at least 0.9, where 1 is the maximum; inconclusive means response in the unintended direction; inactive means score below 0.9.

Sequence of Estrogen receptor (Homo sapiens) (P03372 whole entry, looked up): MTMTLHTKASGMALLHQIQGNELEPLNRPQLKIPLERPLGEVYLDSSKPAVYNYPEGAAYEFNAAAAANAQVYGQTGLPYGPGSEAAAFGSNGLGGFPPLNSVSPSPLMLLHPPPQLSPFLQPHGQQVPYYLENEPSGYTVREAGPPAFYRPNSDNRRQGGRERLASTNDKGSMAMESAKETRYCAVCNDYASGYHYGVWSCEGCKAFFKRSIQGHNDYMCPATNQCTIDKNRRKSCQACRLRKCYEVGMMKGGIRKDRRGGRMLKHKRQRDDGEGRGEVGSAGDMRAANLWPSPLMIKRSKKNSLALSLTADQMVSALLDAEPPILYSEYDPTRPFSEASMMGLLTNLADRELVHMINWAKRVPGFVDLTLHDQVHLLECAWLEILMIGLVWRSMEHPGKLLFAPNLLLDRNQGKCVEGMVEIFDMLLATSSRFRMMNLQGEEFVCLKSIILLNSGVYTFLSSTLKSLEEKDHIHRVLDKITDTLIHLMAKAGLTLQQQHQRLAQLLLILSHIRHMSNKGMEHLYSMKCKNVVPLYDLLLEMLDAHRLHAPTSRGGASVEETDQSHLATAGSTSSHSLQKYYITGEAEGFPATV

In the case of `COc1ccc2[nH]c([S@@](=O)Cc3ncc(C)c(OC)c3C)nc2c1`, the concentration at half-maximal activity (AC50) – broadly, the midpoint of the concentration-response curve, whichever way the signal moves – is 67.9 µM (active) in experiment [1]; 48.1 µM (active) in experiment [2]; 56.1 µM (active) in experiment [3]; 83.8 µM (active) in [4]; 33.8 µM (active) in experiment [5]; 70.6 µM (active) in experiment [6]. Besides, the half-maximal activity concentration (AC50) in experiment [7] was 47.9 µM (active); in experiment [8], 54 µM (active); in experiment [9], 66.6 µM (active); in [10], 46.4 µM (active); in experiment [11] it was 31.3 µM (active).

As to `CC/C(=C(\c1ccc(O)cc1)c1ccc(OCCN(C)C)cc1)c1ccccc1`, the AC50 is 57.8 µM (active) in experiment [12] and 57.6 µM (active) in [13].

With `COc1ccc(C=Cc2ccc(OC)cc2)cc1`, the result in [14], in experiment [15], in experiment [12] and in experiment [13] was inactive.

Source of the values: PubChem BioAssay (EPA / NIEHS).
